# From PubChem BioAssay
# Inconclusive results are not listed. The source made the active and inactive calls.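 Rule for the calls, unless noted: active = normalized viability below 100% at a tested concentration; inactive = the rest.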
# Columns and labels:
# [1] = growth inhibition of DIPG glioma cells, dose response, cell-based, SU-DIPG-XVII, MIPE5.0, CellTiter-Glo, qHTS (AID 1347060; cut-off not given, nearly all actives have AC50 up to about 26 µM); settings: SU-DIPG-XVII viability, CellTiter-Glo ATP luminescence
# [2] = growth inhibition of DIPG glioma cells, dose response, cell-based, JHH-DIPG-1, MIPE4.0, CellTiter-Glo, qHTS (AID 1347062; cut-off not given, nearly all actives have AC50 up to about 27 µM); settings: JHH-DIPG-1 viability, CellTiter-Glo ATP luminescence
# [3] = growth inhibition of DIPG glioma cells, dose response, cell-based, SU-DIPG-IV, MIPE4.0, CellTiter-Glo, qHTS (AID 1347063; cut-off not given, nearly all actives have AC50 up to about 30 µM;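 note: compound exposure lasted 48 hours before the viability readout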); settings: SU-DIPG-IV viability, CellTiter-Glo ATP luminescence
# [4] = SU-DIPG-VI glioma cell viability, MIPE4.0 library, CellTiter-Glo luminescence, qHTS (AID 1347066; cut-off not given, nearly all actives have AC50 up to about 30 µM;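 note: cells exposed to compound for 48 hours before readout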); settings: CellTiter-Glo ATP luminescence
# [5] = JHH-DIPG-1 glioma cell viability, MIPE5.0 library, CellTiter-Glo luminescence, qHTS (AID 1347067; cut-off not given, nearly all actives have AC50 up to about 26 µM;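 note: cells exposed to compound for 48 hours before readout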); settings: JHH-DIPG-1 glioma viability, CellTiter-Glo ATP luminescence
# [6] = sensitizers of A549 cells to miR-34 induction, primary screen, imaging, A549 dox-inducible miR-34, nuclei and caspase counts (AID 1347080;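 active = compounds whose cell count with miR-34 switched on is under 0.7 times the count with it off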); settings: A549 miR-34 inducible, Hoechst nuclei count, 48 h
# [7] = modifiers of HSF1 nuclear foci, imaging, Selleck Cancer Library (AID 1347162; in the data active = plate-normalised HSF1 focus index below about 0.46); settings: human cells, at 10 µM; SSMD: measured here: HSF1 foci SSMD mean; cell count: measured here: cell number; plate-normalised HSF1 focus index: stronger effect = lower value
# [8] = survival rescue of mitochondrial mutant cells in low glucose, primary screen, MELAS cybrids, Rieske KO mouse fibroblasts, CellTiter-Glo (AID 1508586;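 active = mean z-score across replicates of 1.96 or higher in either the MELAS or the Rieske mutant cell line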;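 note: z relative to plate mean and SD of compound and empty wells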)
# [9] = ovarian cancer cell viability with rucaparib, profiling panel, oncology-focused library, rucaparib conditional (AID 1508598); settings: patient-derived ovarian cancer cells, CellTiter-Glo viability, 144 h, stronger effect = lower value
# [10] = LFS_MB_P medulloblastoma growth inhibition, cell-based, chromothripsis tumors, cisplatin or BGB combos (AID 1671449; in the data active = inhibition above about 80%;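 note: cells exposed for 96 hours; 0% = vehicle DMSO and 100% = killing by high DMSO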); settings: LFS_MB_P medulloblastoma cells
# [11] = HDN33 neuroblastoma growth inhibition, cell-based, chromothripsis tumors, cisplatin or BGB combos (AID 1671450; in the data active = inhibition above about 80%;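 note: cells exposed to compound for four days; 0% = vehicle DMSO and 100% = cell killing by high DMSO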); settings: HDN33 neuroblastoma cells, stronger effect = higher value
# [12] = ICB984 medulloblastoma cell growth inhibition, synergistic combos for chromothripsis tumors, cisplatin or BGB combos (AID 1671451; call rule not given here;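 note: cells exposed for 96 hours before readout; 0% = vehicle DMSO and 100% = killing by high DMSO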); settings: ICB984 medulloblastoma cells, drug combinations, stronger effect = higher value
# [13] = HTB85 osteosarcoma cell growth inhibition, synergistic combos for chromothripsis tumors, BGB or cisplatin IC20 combos (AID 1671453; in the data active = inhibition above about 80%;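 note: cells exposed for 96 hours before readout; 0% = vehicle DMSO and 100% = high DMSO killing control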); settings: HTB85 osteosarcoma cells, drug combinations, stronger effect = higher value
# [14] = MDA-MB-436 breast carcinoma cell growth inhibition, synergistic combos for chromothripsis tumors, BGB or cisplatin combos (AID 1671458; call rule not given here;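 note: cells exposed for 96 hours; 0% = vehicle DMSO and 100% = killing by high DMSO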); settings: MDA-MB-436 breast carcinoma growth inhibition, drug combinations, stronger effect = higher value
# [15] = growth inhibition of BT084 medulloblastoma cells, cell-based, ICGC_MB145, cisplatin and BGB IC40 combos (AID 1671461; in the data active = inhibition above about 80%;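 note: cells exposed to drugs for 96 hours; 0% = vehicle DMSO and 100% = high DMSO full killing control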); settings: drug combinations, stronger effect = higher value
# [16] = growth inhibition of RCMB18 medulloblastoma cells, cell-based, cisplatin and BGB IC40 combos (AID 1671462; in the data active = inhibition above about 80%;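 note: cells exposed to compound for four days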); settings: stronger effect = higher value
smiles,measurement,setting,value
O=C(O)[C@H](Cc1c[nH]c2ccccc12)N1C(=O)c2ccccc2C1=O,outcome,[1],inactive
same,outcome,[2],inactive
same,outcome,[3],inactive
same,outcome,[4],inactive
same,outcome,[5],inactive
same,fold change,"[6]; stronger effect = lower value, cell number ratio, induced over uninduced",0.96 (inactive)
same,fold change,[6]; measured here: relative caspase fold change +Dox/-Dox,0.441
same,cell count,"[6]; measured here: total cells with miR-34 induction, stronger effect = lower value",7740
same,cell count,[6]; measured here: total cells without miR-34 induction,8070
same,SSMD,[7],2.52
same,cell count,[7],7570
same,plate-normalised HSF1 focus index,[7],1.16 (inactive)
same,z-score,"[8]; MELAS cybrid survival, CellTiter-Glo 48 h, stronger effect = higher value",-0.375 (inactive)
same,z-score,"[8]; Rieske KO mouse fibroblast survival, CellTiter-Glo 72 h",-0.075
same,viability,"[9]; at 0.000305 µM, OCI-C5x cells, with rucaparib 10 µM, 100% = cells with rucaparib alone",113% (inactive)
same,viability,"[9]; at 0.000305 µM, OCI-C5x cells, without rucaparib",103% (inactive)
same,viability,"[9]; at 0.000305 µM, OCI-P5x cells, with rucaparib 20 µM, 100% = cells with rucaparib alone",84.4% (active)
same,viability,"[9]; at 0.000305 µM, OCI-P5x cells, without rucaparib",85.2% (active)
same,viability,"[9]; at 0.00122 µM, OCI-C5x cells, with rucaparib 10 µM, 100% = cells with rucaparib alone",126% (inactive)
same,viability,"[9]; at 0.00122 µM, OCI-C5x cells, without rucaparib",108% (inactive)
same,viability,"[9]; at 0.00122 µM, OCI-P5x cells, with rucaparib 20 µM, 100% = cells with rucaparib alone",92% (active)
same,viability,"[9]; at 0.00122 µM, OCI-P5x cells, without rucaparib",93.9% (active)
same,viability,"[9]; at 0.00488 µM, OCI-C5x cells, with rucaparib 10 µM, 100% = cells with rucaparib alone",118% (inactive)
same,viability,"[9]; at 0.00488 µM, OCI-C5x cells, without rucaparib",117% (inactive)
same,viability,"[9]; at 0.00488 µM, OCI-P5x cells, with rucaparib 20 µM, 100% = cells with rucaparib alone",89.2% (active)
same,viability,"[9]; at 0.00488 µM, OCI-P5x cells, without rucaparib",93.1% (active)
same,viability,"[9]; at 0.0195 µM, OCI-C5x cells, with rucaparib 10 µM, 100% = cells with rucaparib alone",116% (inactive)
same,viability,"[9]; at 0.0195 µM, OCI-C5x cells, without rucaparib",115% (inactive)
same,viability,"[9]; at 0.0195 µM, OCI-P5x cells, with rucaparib 20 µM, 100% = cells with rucaparib alone",91% (active)
same,viability,"[9]; at 0.0195 µM, OCI-P5x cells, without rucaparib",97.2% (active)
same,viability,"[9]; at 0.0781 µM, OCI-C5x cells, with rucaparib 10 µM, 100% = cells with rucaparib alone",109% (inactive)
same,viability,"[9]; at 0.0781 µM, OCI-C5x cells, without rucaparib",117% (inactive)
same,viability,"[9]; at 0.0781 µM, OCI-P5x cells, with rucaparib 20 µM, 100% = cells with rucaparib alone",87.1% (active)
same,viability,"[9]; at 0.0781 µM, OCI-P5x cells, without rucaparib",98.7% (active)
same,viability,"[9]; at 0.313 µM, OCI-C5x cells, with rucaparib 10 µM, 100% = cells with rucaparib alone",115% (inactive)
same,viability,"[9]; at 0.313 µM, OCI-C5x cells, without rucaparib",119% (inactive)
same,viability,"[9]; at 0.313 µM, OCI-P5x cells, with rucaparib 20 µM, 100% = cells with rucaparib alone",63.7% (active)
same,viability,"[9]; at 0.313 µM, OCI-P5x cells, without rucaparib",54.2% (active)
same,viability,"[9]; at 1.25 µM, OCI-C5x cells, with rucaparib 10 µM, 100% = cells with rucaparib alone",110% (inactive)
same,viability,"[9]; at 1.25 µM, OCI-C5x cells, without rucaparib",116% (inactive)
same,viability,"[9]; at 1.25 µM, OCI-P5x cells, with rucaparib 20 µM, 100% = cells with rucaparib alone",91.1% (active)
same,viability,"[9]; at 1.25 µM, OCI-P5x cells, without rucaparib",105% (inactive)
same,viability,"[9]; at 5 µM, OCI-C5x cells, with rucaparib 10 µM, 100% = cells with rucaparib alone",114% (inactive)
same,viability,"[9]; at 5 µM, OCI-C5x cells, without rucaparib",124% (inactive)
same,viability,"[9]; at 5 µM, OCI-P5x cells, with rucaparib 20 µM, 100% = cells with rucaparib alone",87.9% (active)
same,viability,"[9]; at 5 µM, OCI-P5x cells, without rucaparib",107% (inactive)
same,inhibition,"[10]; at 0.5 µM, stronger effect = higher value",-11.4% (inactive)
same,inhibition,"[10]; measured here: combination with BGB IC20, at 0.005 µM",-13.3%
same,inhibition,"[10]; measured here: combination with BGB IC40, at 0.005 µM",-16.5%
same,inhibition,"[10]; measured here: combination with BGB IC40, at 0.05 µM",-16.7%
same,inhibition,"[10]; measured here: combination with cisplatin, at 0.5 µM, stronger effect = higher value",-21.3%
same,inhibition,"[10]; measured here: combination with cisplatin, at 5 µM, stronger effect = higher value",-30.6%
same,inhibition,"[11]; BGB combo, at 5 µM",-27.5%
same,inhibition,[11]; at 0.5 µM,-36.3% (inactive)
same,inhibition,"[11]; cisplatin combo, at 5 µM",-28.6%
same,inhibition,"[11]; measured here: with BGB IC20 combination, at 0.5 µM",-35.8%
same,inhibition,"[11]; measured here: with cisplatin IC20 combination, at 0.5 µM",-38.5%
same,inhibition,"[11]; single agent, at 5 µM",-17%
same,inhibition,"[12]; BGB IC20 combo, at 0.005 µM",2.36%
same,inhibition,"[12]; BGB IC40 combo, at 0.005 µM",-26.6%
same,inhibition,"[12]; BGB IC40 combo, at 0.05 µM",4.66%
same,inhibition,[12]; at 0.5 µM,-28.2% (inactive)
same,inhibition,"[12]; cisplatin combo, at 0.05 µM",1.23%
same,inhibition,"[12]; cisplatin combo, at 0.5 µM",-24.8%
same,inhibition,"[12]; cisplatin combo, at 5 µM",-12.9%
same,inhibition,"[12]; measured here: 5 uM single agent, at 5 µM",3.99%
same,inhibition,[13]; at 0.5 µM,-21.8% (inactive)
same,inhibition,"[13]; measured here: with BGB IC20, at 0.5 µM",-19.3%
same,inhibition,"[13]; measured here: with BGB IC20, at 5 µM",-13.7%
same,inhibition,"[13]; measured here: with cisplatin IC20, at 0.5 µM",-26.1%
same,inhibition,"[13]; measured here: with cisplatin IC20, at 5 µM",-16.9%
same,inhibition,"[13]; single agent, at 5 µM",-18.1%
same,inhibition,[14]; at 0.5 µM,-15.2% (inactive)
same,inhibition,"[14]; measured here: BGB combination, at 0.5 µM",-12%
same,inhibition,"[14]; measured here: BGB combination, at 5 µM",-8.16%
same,inhibition,"[14]; measured here: cisplatin combination, at 0.5 µM",-19.2%
same,inhibition,"[14]; measured here: cisplatin combination, at 5 µM",-7.27%
same,inhibition,[15]; at 0.5 µM,-10.1% (inactive)
same,inhibition,"[15]; cisplatin combination, at 0.5 µM",-26.2%
same,inhibition,"[15]; cisplatin combination, at 5 µM",-3.75%
same,inhibition,"[15]; measured here: BGB IC40 combination 0.05 uM, at 0.05 µM",-4.25%
same,inhibition,"[15]; single agent, at 5 µM",-4.64%
same,inhibition,[16]; at 0.5 µM,-10.5% (inactive)
same,inhibition,"[16]; cisplatin combo, at 5 µM",-5.73%
same,inhibition,"[16]; measured here: BGB IC40 combination, at 0.05 µM",-15.4%
same,inhibition,"[16]; measured here: combination with cisplatin, at 0.5 µM",-22.8%
same,inhibition,"[16]; single agent, at 5 µM",-14.1%
